Test results taken from PubChem BioAssay.
Activity calls are given as the source filed them. Unless noted, how the calls were made is not given here.

Key:
[1] = HepG2 liver cancer cell viability effects, profiling panel, resazurin fluorescence, 24 h, PK04 Diversity Set (AID 1172); details: higher = more signal
[2] = basal S. cerevisiae growth modulation, no modifier, primary screen, OD600, strain BY4716, 24 h, basal condition (AID 1173); details: OD600, 24 h, higher = more signal, called active from +8 up or from −8 down
[3] = MM1S myeloma cell viability, profiling panel, resazurin fluorescence, basal, 24 h, PK04 Diversity Set (AID 1174); details: higher = more signal, called active from +8 up or from −8 down;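 further: MM1S multiple myeloma cell line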
[4] = molecular target: Dihydroorotate dehydrogenase (quinone), mitochondrial (Plasmodium falciparum (isolate 3D7)) (UniProt Q08210); assay: PfDHODH enzyme inhibitors, primary screen, biochemical, C-terminal His tag, absorbance 600 nm (AID 1175); details: DCIP absorbance 600 nm, higher = more signal, called active from +8 up or from −8 down;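 further: recombinant parasite enzyme with a five histidine tag at its C terminus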
Dihydroorotate dehydrogenase (quinone), mitochondrial (Plasmodium falciparum (isolate 3D7)), sequence (Q08210 whole entry, looked up): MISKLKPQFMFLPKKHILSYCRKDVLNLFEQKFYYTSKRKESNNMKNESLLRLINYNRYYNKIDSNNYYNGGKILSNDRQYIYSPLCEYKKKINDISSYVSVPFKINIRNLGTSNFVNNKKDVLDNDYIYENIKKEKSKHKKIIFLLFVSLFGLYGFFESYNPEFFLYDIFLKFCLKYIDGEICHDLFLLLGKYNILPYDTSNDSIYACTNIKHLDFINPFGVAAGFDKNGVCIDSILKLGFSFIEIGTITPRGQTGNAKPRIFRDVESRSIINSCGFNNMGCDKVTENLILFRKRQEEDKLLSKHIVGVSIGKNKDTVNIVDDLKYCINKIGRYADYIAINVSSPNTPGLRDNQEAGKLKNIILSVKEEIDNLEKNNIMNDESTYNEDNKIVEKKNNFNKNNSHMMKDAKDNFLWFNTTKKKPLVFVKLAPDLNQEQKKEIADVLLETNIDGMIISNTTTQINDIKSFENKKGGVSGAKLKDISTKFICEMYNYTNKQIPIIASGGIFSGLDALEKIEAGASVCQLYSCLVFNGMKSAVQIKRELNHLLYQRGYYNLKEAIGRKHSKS

[5] = P. aeruginosa biofilm formation inhibitors, primary screen, strain PAO1, LB-PBS medium, absorbance 600 nm (AID 1176); details: P. aeruginosa PAO1 growth/biofilm, A600, 12 h; higher = more signal
[6] = S. cerevisiae RM11-1a growth modifiers, primary screen, strain RM11-1a, OD600, basal, 24 h (AID 1177); details: OD600, 24 h, higher = more signal, called active from +8 up or from −8 down;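 further: cultures grown under basal conditions with no added stressor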
[7] = E. coli acrAB mutant growth effects, primary screen, E. coli filamentation inducers, strain DRC39, OD650, 24 h (AID 1178); details: higher = more signal, called active from +8 up or from −8 down;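 further: growth measured as culture turbidity by optical density at 650 nm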
[8] = E. coli acrAB mutant growth effects, primary screen, E. coli filamentation inducers, strain DRC39, OD650, 48 h (AID 1179);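 further: screen aims at cell division blockers that make cells filament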; details: E. coli DRC39 delta-acrAB growth, higher = more signal, called active from +8 up or from −8 down
[9] = RPMI8226 myeloma cell viability, profiling panel, resazurin fluorescence, basal, 24 h, PK04 Diversity Set (AID 1180); details: higher = more signal;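 further: RPMI8826 multiple myeloma cell line at 5000 cells per well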
[10] = molecular target: E3 ubiquitin-protein ligase XIAP (Homo sapiens) (UniProt P98170); assay: XIAP binders, primary screen, biophysical, small-molecule microarray, fluorescence 635 nm (AID 1181); details: small-molecule microarray binding, higher = more signal;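 further: score merges 667 nm emission and signal to noise over triplicate slides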
E3 ubiquitin-protein ligase XIAP (Homo sapiens), sequence (P98170 whole entry, looked up): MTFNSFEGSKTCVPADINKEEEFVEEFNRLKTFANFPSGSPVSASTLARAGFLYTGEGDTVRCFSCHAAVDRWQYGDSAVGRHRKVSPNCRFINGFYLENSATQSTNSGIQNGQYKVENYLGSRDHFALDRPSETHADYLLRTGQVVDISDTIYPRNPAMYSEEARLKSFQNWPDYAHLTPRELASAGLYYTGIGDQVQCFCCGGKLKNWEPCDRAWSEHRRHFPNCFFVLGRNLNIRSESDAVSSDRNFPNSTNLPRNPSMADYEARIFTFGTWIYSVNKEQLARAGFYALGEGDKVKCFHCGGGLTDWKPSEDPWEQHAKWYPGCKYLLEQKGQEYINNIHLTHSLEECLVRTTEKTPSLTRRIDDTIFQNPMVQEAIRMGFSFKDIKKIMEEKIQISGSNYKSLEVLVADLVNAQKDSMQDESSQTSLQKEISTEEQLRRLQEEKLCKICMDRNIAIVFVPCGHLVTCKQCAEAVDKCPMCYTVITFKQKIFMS

[11] = tested on: XIP peptide (Xip251-270) binding; assay: small-molecule binders of XIP peptide, primary screen, biochemical, small-molecule microarray, fluorescence 635/667 nm, 0.1 µg/mL protein (AID 1182); details: fluorescent protein binding, 635 nm, higher = more signal, called active from +8 up or from −8 down
XIP peptide (Xip251-270) = assay: small-molecule binders of XIP peptide, primary screen, biochemical, small-molecule microarray, fluorescence 635/667 nm, 0.5 µg/mL protein (AID 1183); details: small-molecule microarray binding, fluorescence 635 nm; higher = more signal
[12] = Plasmodium falciparum growth inhibition, primary screen, strain 3D7, DAPI fluorescence, 100 nL (AID 1184);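 further: parasites grown inside human red blood cells in medium with human serum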; details: P. falciparum 3D7 growth, 3 d, higher = more signal
[13] = molecular target: Homeobox protein Hox-A13 (Mus musculus) (UniProt Q62424); assay: inhibitors of HoxA13-DNA binding, primary screen, biochemical, fluorescence polarization, labeled oligonucleotide (AID 1185); details: 15 min, higher = more signal, called active from +8 up or from −8 down
Homeobox protein Hox-A13 (Mus musculus), sequence (Q62424 whole entry, looked up): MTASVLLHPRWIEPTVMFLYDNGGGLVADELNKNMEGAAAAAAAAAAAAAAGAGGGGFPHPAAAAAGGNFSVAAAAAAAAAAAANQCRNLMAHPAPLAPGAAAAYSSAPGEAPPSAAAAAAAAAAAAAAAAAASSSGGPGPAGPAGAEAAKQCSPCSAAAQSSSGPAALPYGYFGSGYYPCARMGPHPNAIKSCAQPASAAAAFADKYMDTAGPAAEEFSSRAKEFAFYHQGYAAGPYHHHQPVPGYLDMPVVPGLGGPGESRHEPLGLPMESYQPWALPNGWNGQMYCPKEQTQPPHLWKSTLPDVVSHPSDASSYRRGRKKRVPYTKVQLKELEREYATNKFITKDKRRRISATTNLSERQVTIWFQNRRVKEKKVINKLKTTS

[14] = inhibitors of hydroxyurea-induced Chk1 phosphorylation, primary screen, imaging, HeLa, phospho-Chk1 antibody, percent positive cells (AID 1186); details: hydroxyurea-induced phospho-Chk1 immunofluorescence imaging, higher = more signal
[15] = inhibitors of hydroxyurea-induced Chk1 phosphorylation, primary screen, imaging, HeLa, phospho-Chk1 nuclear intensity (AID 1187); details: hydroxyurea-induced phospho-Chk1 immunofluorescence imaging, higher = more signal

Row | SMILES | z-score [1] | z-score [2] | z-score [3] | composite z-score [4] | z-score [5] | z-score [6] | z-score [7] | z-score [8] | z-score [9] | composite z-score [10] | composite z-score [11] | composite z-score (XIP peptide (Xip251-270)) | z-score [12] | z-score [13] | z-score [14] | z-score [15]
1 | O=C1C[C@@](C(=O)NC2CC2)(c2ccc([N+](=O)[O-])cc2)[C@@H](c2ccc(CO)cc2I)N1CC12CC3CC(CC(C3)C1)C2 | -3.54 | 0.579 (inactive) | -6.88 (inactive) | 1.59 (inactive) | 1.2 (inactive) | 2.54 (inactive) | -0.56 (inactive) | -0.869 (inactive) | -5.45 | -0.095 | 0.479 (inactive) | 0.687 | -1.29 | -3.64 (inactive) | -0.174 (inactive) | -0.372 (inactive)
2 | Cc1cc(C)c(C(O)C2C=CC3C(=O)N(C)C(=O)C3N2N2CCCCC2)c(C)c1 (centres undefined) | 0.0632 | 0.361 (inactive) | -1.09 (inactive) | -0.416 (inactive) | 0.875 (inactive) | -0.136 (inactive) | -0.894 (inactive) | -0.435 (inactive) | -1.02 | 0.305 | 0.0255 (inactive) | 0.849 | 1.09 | -3.3 (inactive) | -0.514 (inactive) | -0.224 (inactive)
3 | COc1ccc(CCN2C(=O)[C@@]3(c4ccc([N+](=O)[O-])cc4)CC(=O)N(CC45CC6CC(CC(C6)C4)C5)[C@@H]3c3ccc(CO)cc32)cc1 | 0.214 | -0.12 (inactive) | 0.954 (inactive) | -25.3 (active) | 0.298 (inactive) | -0.16 (inactive) | 0.307 (inactive) | 0.241 (inactive) | 0.325 | 0.0325 | -0.038 (inactive) | 0.93 | -1.07 | -2.14 (inactive) | 0.33 (inactive) | 0.522 (inactive)
4 | CC(C)C[C@@H]1NC(=O)[C@H](CC(C)C)NC(=O)[C@@]23C(=O)N[C@@H](Cc4ccccc4)C2[C@H](C)[C@@]2(C)O[C@H]2C3/C=C/CC/C=C/CNC1=O (some centres undefined) | -0.0096 | -0.737 (inactive) | 0.229 (inactive) | -0.744 (inactive) | 0.179 (inactive) | 0.569 (inactive) | 0.794 (inactive) | -0.103 (inactive) | 0.0441 | -0.02 | -0.404 (inactive) | 0.674 | -1.52 | -6.55 (inactive) | -0.218 (inactive) | -0.0919 (inactive)
5 | COCCCNC(=O)[C@@]1(c2ccc([N+](=O)[O-])cc2)CC(=O)N(C2CCCCC2)[C@@H]1c1ccc(CO)cc1 | 0.172 | -0.27 (inactive) | 0.337 (inactive) | -0.0394 (inactive) | 0.814 (inactive) | -0.491 (inactive) | -0.131 (inactive) | -0.346 (inactive) | 0.946 | 0.147 | 0.516 (inactive) | -0.0219 | -0.214 | -2.99 (inactive) | 0.029 (inactive) | -0.269 (inactive)
6 | O=C1c2ccccc2[C@@]2(Cc3ccccc3N(CC(F)(F)F)C2=O)[C@H](c2ccc(CO)cc2)N1C1CCCCC1 | -0.0665 | 0.713 (inactive) | 1.07 (inactive) | -24.3 (active) | 0.379 (inactive) | -0.572 (inactive) | 0.172 (inactive) | -0.411 (inactive) | 0.748 | -0.2 | 0.586 (inactive) | 0.536 | -0.361 | 0.601 (inactive) | -0.202 (inactive) | -0.26 (inactive)
7 | CCOC(=O)C[C@H]1[C@H](OC(=O)c2ccccc2-c2ccccc2)[C@@H](NC(=O)c2ccc(-c3ccccc3)cc2)c2cc(OCCCO)ccc2N1C(=O)Cc1ccc(OC)cc1 | -0.235 | -0.034 (inactive) | -0.0275 (inactive) | -1.29 (inactive) | 0.2 (inactive) | -0.28 (inactive) | -0.489 (inactive) | -0.628 (inactive) | 0.364 | -0.16 | 0.617 (inactive) | 0.222 | 0.561 | -2.32 (inactive) | 0.663 (inactive) | 0.241 (inactive)
8 | C=C(C)[C@@H]1CC=C(C(O)C2C=CC3C(=O)NC(=O)C3N2Nc2ccccn2)CC1 (some centres undefined) | -1.3 | -0.252 (inactive) | -1.48 (inactive) | 0.291 (inactive) | 1.99 (inactive) | -0.0819 (inactive) | -0.575 (inactive) | -0.339 (inactive) | -2.2 | 0.287 | 0.745 (inactive) | 0.718 | 0.982 | -3.65 (inactive) | 0.129 (inactive) | -0.126 (inactive)
9 | O=C1O[C@H](c2ccccc2)[C@H](c2ccccc2)N2[C@H]1[C@@H](C(=O)NC[C@H](O)c1ccccc1)[C@]1(C(=O)Nc3ccc(C#CC4(O)CCCCCC4)cc31)[C@H]2c1ccc(OCCO)cc1 | -0.148 | 0.359 (inactive) | -0.15 (inactive) | -1.82 (inactive) | 1.9 (inactive) | 1.68 (inactive) | 1.66 (inactive) | 0.855 (inactive) | 0.931 | -0.168 | -0.342 (inactive) | 0.799 | -1.45 | 0.199 (inactive) | -0.309 (inactive) | -0.412 (inactive)
